# In PubChem BioAssay AID1851 (National Center for Advancing Translational Sciences (NCATS), 2009):
# Hit rate of the full screen: of about 16,000 compounds, about 5,800 (36%) were called active. Inconclusive results (about 23%) are left out. Calls follow the shape of the dose curve; as a rule, active = well fitted curve in the direction sought with a large enough effect; inconclusive = small, poorly fitted or top-dose-only effect, or effect the other way; inactive = no such curve, though single readings can be large or run the other way. The list shows a part of the results.
# Biological target: Cytochrome P450 2C19 (Homo sapiens) (UniProt P33261)
# Experiment: Cytochrome panel assay with activity outcomes
# Settings: recombinant CYP, pro-luciferin dealkylation, luminescence, p450-cyp2c19; series mostly up to 57.1 µM; activity, negative = inhibition: at the top concentration
# % is scaled to controls: 0 for no effect and ±100 for the full control effect.
# Cytochrome P450 2C19 (Homo sapiens), sequence (P33261 whole entry, looked up): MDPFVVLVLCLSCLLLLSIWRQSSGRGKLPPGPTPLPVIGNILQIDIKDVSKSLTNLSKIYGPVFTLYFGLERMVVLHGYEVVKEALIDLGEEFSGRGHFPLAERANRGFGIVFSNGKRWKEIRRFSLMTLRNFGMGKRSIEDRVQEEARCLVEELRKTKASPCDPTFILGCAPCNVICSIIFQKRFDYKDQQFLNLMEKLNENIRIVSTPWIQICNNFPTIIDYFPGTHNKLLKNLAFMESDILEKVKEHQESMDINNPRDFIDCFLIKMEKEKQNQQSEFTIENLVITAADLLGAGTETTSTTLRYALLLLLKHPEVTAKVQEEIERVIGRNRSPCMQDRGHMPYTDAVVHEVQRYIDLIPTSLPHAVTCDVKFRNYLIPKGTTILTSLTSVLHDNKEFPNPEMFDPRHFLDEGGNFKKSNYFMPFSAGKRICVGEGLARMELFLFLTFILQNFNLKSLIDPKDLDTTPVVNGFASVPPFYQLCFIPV
Structure (SMILES),"activity, negative = inhibition",AC50
COc1cccc(NC(=O)Cc2c(C(=O)O)[nH]c3ccccc23)c1,-10.4% (inactive),
COC(=O)c1cc(C#N)c(Oc2ccc(OC)cc2)nc1C,,17.8 µM (active)
CS(=O)(=O)Nc1cccc(-c2nc(N3CCOCC3)c3ccccc3n2)c1,-36.3% (inactive),
CCOC(=O)N1CCN(S(=O)(=O)c2ccc3[nH]cc(C(=O)O)c(=O)c3c2)CC1,-23.3% (inactive),
CC(=O)N1CCC2(CC1)CN(C(=O)Nc1cccc(C#N)c1)C2,7.13% (inactive),
Cc1nn(CC(=O)NCc2ccccc2)c(C)c1[N+](=O)[O-],10.9% (inactive),
CC(=O)NCCc1c[nH]c2ccc(O)cc12,-18.6% (inactive),
O=C(NOC(=O)c1cc(Br)ccc1Cl)c1cccs1,22.5% (inactive),
N=C(N)C(N=Nc1ccccc1)C(=N)N (stereo unspecified),-2.71% [at 11.4 µM] (inactive),
CCOC(=O)n1c(=O)n(Cc2c(Cl)cccc2Cl)c2ccccc21,,2 µM (active)
O=C(Nc1nc(-c2ccccc2)cs1)c1ccc(Br)o1,,14.1 µM (active)
Cc1cccc(NC(=S)NC(=O)c2cccs2)n1,,3.55 µM (active)
O=c1cc(N2CCOCC2)oc2c(-c3ccccc3)cccc12,-23.1% (inactive),
CCC(Sc1nc(=O)cc(N)n1CCc1ccccc1)C(=O)Nc1ccccc1C#N (stereo unspecified),,11.2 µM (active)
O=[N+]([O-])c1ccc(/C=N/N/C(=N/c2ccccn2)c2ccccn2)cc1,,28.2 µM (active)
CC(C)(N=NC(C)(C)C(=N)N)C(=N)N,41.9% [at 11.4 µM] (inactive),

Structure (SMILES),"activity, negative = inhibition",AC50
OCC1CCCN(Cc2ccc(-c3ccccc3)cc2)C1 (stereo unspecified),8.82% (inactive),
COc1cc(C2C(=O)N(C3CCCC3)CC(=O)N2Cc2ccco2)ccc1OC(C)C (stereo unspecified),,4.47 µM (active)
O=C(Nc1ccc2ccccc2c1)[C@@H]1C[C@H]1[C@@H](NP(=O)(c1ccccc1)c1ccccc1)c1ccccc1,0.45% (inactive),
COc1ccc(C(=O)Nc2cc(Cl)ccc2OC(=O)c2ccc(OC)cc2)cc1,,3.55 µM (active)
O=C(CSc1nc2ccccc2s1)Nc1nccs1,,1.58 µM (active)
Cc1ccc(C(=O)Nc2ccc3nccnc3c2)cc1,,14.1 µM (active)
COc1ccc2oc(=O)c(NC(=O)C3CCCCC3)cc2c1,-27.6% (inactive),
CC(C)Cn1c(=O)n(C)c(=O)c2[nH]cnc21,33% (inactive),
Cc1cc(N2CCOCC2)nc2ccc(Cc3ccc4nc(N5CCOCC5)cc(C)c4c3)cc12,-39.6% [at 11.4 µM] (inactive),
c1ccc2cc(NCNc3ccc4ccccc4c3)ccc2c1,,2.51 µM (active)
COc1ccccc1NC(=S)NCCc1ccccc1,,3.16 µM (active)
CC(C)(C)c1ccc(C(=O)c2c[nH]c(C(=O)NCCCn3ccnc3)c2)cc1,,0.1 µM (active)
CCCC1(C)Nc2ccccc2-c2nc3ccccc3n21 (stereo unspecified),,1.41 µM (active)
Cc1ccc(C(=O)COC(=O)CNC(=O)C(c2ccccc2)c2ccccc2)cc1[N+](=O)[O-],,5.01 µM (active)
S=C(Nc1cccc(Cl)c1)NC1CCCCC1,,7.08 µM (active)
